16 compounds from PubChem BioAssay (EPA / NIEHS) can be followed below.

Structures are written as SMILES. Results filed as inconclusive are left out. Active and inactive are the calls of the source. How the source made its calls, unless noted: active means hit-call score of the fitted dose curve at least 0.9, where 1 is the maximum; inactive means score below 0.9.

Experiment [1] in a line: CCTE_Harrill_HTTr_Apoptosis_MCF7: CCTE's 6-hour Apoptosis Assessment for the High-Throughput Transcriptomics (HTTr) Platform, in MCF-7 cells cultured in DMEM + 10% fetal bovine serum, Harrill Lab (AID 2284011). The essentials:
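MCF-7 cells in DMEM + 10% FBS exposed 6 h to chemicals over an eight-point dilution series. Caspase-3/7 activation imaged by high-content CellEvent Green staining; fitted bidirectionally versus DMSO.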

Experiment [2] can be described thus: CCTE_Harrill_HTTr_CellCount_MCF7: CCTE's Cell Proliferation Assessment for the High-Throughput Transcriptomics (HTTr) Platform, Harrill Lab (AID 2284012; active means hit-call score of the fitted dose curve at least 0.9, where 1 is the maximum;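 further: cells exposed to compound for six hours; intended direction is loss of nuclei count meaning fewer cells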). The essentials: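 MCF-7 cells were exposed for 6 h to an eight-point dilution series; Hoechst-labeled nuclei were counted by high content imaging. Curves were fitted bidirectionally against DMSO as negative control and baseline, with signal loss indicating reduced cell count.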

Experiment [3] can be described thus: CCTE_Shafer_MEA_acute_burst_number: CCTE's Neural Acute Assay for Single-Electrode Bursts, Shafer Lab (AID 2284013). In a few lines: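 Spontaneous network activity of primary rat cortical neurons was recorded extracellularly on microelectrode arrays at 37 C, with 40-min periods before and during exposure to 0.03-40 uM compound on DIV 13 or 15.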
Experiment [4] is described as follows: CCTE_Shafer_MEA_acute_burst_duration_mean: CCTE's Neural Acute Assay for Mean Burst Duration, Shafer Lab (AID 2284014).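 Further: hits are decreases in mean burst duration relative to DMSO controls.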 In a few lines: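 Read-out is the per-well percent change in mean burst duration (first to last spike within a single-electrode burst) between 40-min recordings before and after compound. Cultures were primary rat cortical neurons on MEAs, dosed at 0.03-40 uM on DIV 13 or 15.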

Experiment [5] can be described thus: CCTE_Shafer_MEA_acute_per_burst_spike_number_mean: CCTE's Neural Acute Assay for Average Number of Spikes Per Burst, Shafer Lab (AID 2284015).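 Further: hits are decreases in mean spikes per burst versus baseline.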 The essentials: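 Read-out: percent change in mean spikes per burst, each well's post-exposure 40-min recording versus its own 40-min baseline. Rat cortical cultures, DIV 13 or 15, compounds 0.03-40 uM; DMSO is negative control, loss-of-signal fitting.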

A short description of experiment [6]: CCTE_Shafer_MEA_acute_interburst_interval_mean: CCTE's Neural Acute Assay for Mean Interburst Interval, Shafer Lab (AID 2284016).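 Further: percent change of mean interburst interval versus each well's own pre-dose baseline; curves fitted for decrease in interburst interval relative to DMSO.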 In a few lines:
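Rat cortical cultures, DIV 13/15; 20 min equilibration, 40 min baseline, compound 0.03-40 uM, 40 min re-recording, 37 C. Spikes detected at 8x rms noise (300-5000 Hz band-pass). Endpoint: % change in interburst interval, fitted in loss direction vs DMSO.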

Experiment [7] is described as follows: CCTE_Shafer_MEA_acute_burst_percentage_std: CCTE's Neural Acute Assay for Standard Deviation of Burst Percentage, Shafer Lab (AID 2284018).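 Further: fitted in the negative direction so actives lower burst percentage SD.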 In a few lines: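 Value is percent change from baseline in the across-electrode SD of spikes-in-bursts percentage, wells with >/= 10 active electrodes. Acute 40-min exposure to 0.03-40 uM on DIV 13 or 15 rat cortical cultures, recorded at 37 C after 40-min baseline.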

A short description of experiment [8]: CCTE_Shafer_MEA_acute_per_network_burst_spike_number_mean: CCTE's Neural Acute Assay for Average Number of Spikes in a Network Burst, Shafer Lab (AID 2284019).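 On AC50: curve fitted for loss of signal so actives reduce spikes per network burst.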 The essentials: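 Read-out is mean spike count per network burst, taken as percent change between a 40-min pre-exposure and a 40-min post-exposure recording per well. Rat primary cortical neurons on MEAs at 37 C, DIV 13 or 15; compounds at 0.03-40 uM.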

Experiment [9] is described as follows: CCTE_Shafer_MEA_acute_per_network_burst_electrodes_number_mean: CCTE's Neural Acute Assay for Mean Number of Electrodes in a Network Burst, Shafer Lab (AID 2284021).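 Further: curves fitted for decreases only so hits reduce electrodes per burst.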 The essentials: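 Rat primary cortical neurons on 48-well MEAs, DIV 13 or 15, were treated at 0.03-40 uM. Spikes were detected at 8x rms noise and recorded at 37 C. The mean electrodes per network burst in a 40 min exposure recording was expressed as percent change from a 40 min baseline.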

A short description of experiment [10]: CCTE_Shafer_MEA_acute_cross_correlation_HWHM: CCTE's Neural Acute Assay for Cross Correlation at Half Width at Half Maximum, Shafer Lab (AID 2284026).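 Further: percent change per well from pre-dose baseline in spike cross-correlogram half width; hits are a decrease in cross-correlogram half width relative to DMSO.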 In a few lines:
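Rat primary cortical neurons on 48-well MEA plates; 40-min baseline and 40-min post-exposure recordings at 37 C on DIV 13 or 15, compounds 0.03-40 uM. Spikes detected at 8x rms noise; percent change in cross-correlogram HWHM per well vs baseline.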

The nature of experiment [11]: CCTE_Shafer_MEA_acute_synchrony_index: CCTE's Neural Acute Assay for Synchrony, Shafer Lab (AID 2284027).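 Further: network synchrony index of spontaneous spiking in primary rat cortical neurons on MEAs; fitted for loss of signal so actives lower synchrony relative to DMSO.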 The essentials:
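Primary rat cortical neurons on 16-electrode MEA wells were recorded 40 min at baseline (DIV 13 or 15) and 40 min after compound (0.03-40 uM) at 37 C. Synchrony index (0-1) expressed as percent change from baseline, versus DMSO.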

Experiment [12] can be described thus: CCTE_Shafer_MEA_dev_per_burst_spike_percent: CCTE's Neural Network Formation Assay for Percent of Spikes in a Burst, Shafer Lab (AID 2284032).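 Further: fitted as a decrease in burst spike percentage below DMSO baseline.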 In a few lines: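 Rat primary cortical neurons on 16-electrode MEA wells, dosed from plating day 0 for 12 days with renewal on DIV 5 and 9; spikes-in-bursts percentage averaged over bursting electrodes, collapsed as AUC across days 5, 7, 9, 12; loss direction versus DMSO.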

Experiment [13] can be described thus: CCTE_Shafer_MEA_dev_active_electrodes_number: CCTE's Neural Network Formation Assay for Number of Active Electrodes, Shafer Lab (AID 2284040; active means hit-call score of the fitted dose curve at least 0.9, where 1 is the maximum;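 further: potency for loss of active electrodes versus DMSO so lower counts are hits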). The essentials: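 Rat cortical primary cultures, 1.5 x 10^5 cells/well, PEI-coated MEA, laminin drop. Continuous exposure DIV 0–12; full media/compound change DIV 5, 9. Readout: electrodes with mean firing ≥5 spikes/min; AUC across days; loss vs DMSO.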

The nature of experiment [14]: CCTE_Shafer_MEA_dev_burst_rate: CCTE's Neural Network Formation Assay for Burst Rate, Shafer Lab (AID 2284042). In a few lines:
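Cells plated, treated day 0; recorded DIV 5, 7, 9, 12; fed and re-treated DIV 5, 9. Endpoint: bursts per recording time, active-electrode well mean, trapezoidal AUC, fitted in decreasing direction against DMSO baseline.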

Experiment [15] is described as follows: CCTE_Shafer_MEA_dev_bursting_electrodes_number: CCTE's Neural Network Formation Assay for Number of Bursting Electrodes, Shafer Lab (AID 2284043; active means hit-call score of the fitted dose curve at least 0.9, where 1 is the maximum;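 further: potency is for loss of bursting electrodes relative to DMSO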). The essentials: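 Read-out is the per-well number of electrodes bursting at least once every 2 minutes, recorded on days 5, 7, 9 and 12 and collapsed by trapezoidal area under the curve. Cultures were primary rat cortical neurons on MEA plates, treated continuously from plating.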

Experiment [16] in a line: CCTE_Deisenroth_AIME_384WELL_CTox_Active: Cytotoxicity Assessment (CTOX) in CCTE's 384-well Estrogen Receptor Transactivation Assay with AIME metabolic competence (metabolism positive), Deisenroth Lab (AID 2284037; active means hit-call score of the fitted dose curve at least 0.9, where 1 is the maximum;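 further: chemicals first conditioned 2 h by alginate-bound induced rat liver S9 before cells; activity means signal loss indicating cell death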). The essentials: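 Cytotoxicity in VM7Luc4E2 breast cells, 24 hour, measured as protease-substrate fluorescence loss, after 2-hour metabolic conditioning with induced rat hepatic S9 in alginate microspheres. Concentrations 0.002 - 200 uM, 10 points, bidirectional fitting.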

Experiment [17] can be described thus: CCTE_Deisenroth_AIME_384WELL_CTox_Inactive: Cytotoxicity Assessment (CTOX) in CCTE's 384-well Estrogen Receptor Transactivation Assay without AIME metabolic competence (metabolism negative), Deisenroth Lab (AID 2284039; active means hit-call score of the fitted dose curve at least 0.9, where 1 is the maximum;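 further: cell viability via live-cell protease substrate cleaved to fluorescent probe; cells exposed 24 h to medium preincubated 2 h with alginate-water beads without S9; loss of fluorescence signal means loss of viability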). In a few lines: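 Metabolism-negative arm: chemicals (10-point, 0.002 - 200 uM) preincubated 2 h with alginate-water lids, medium moved onto VM7Luc4E2 cells for 24 h. Fluorescent live-cell protease readout; bidirectional curve fit.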

For `Oc1c(Cl)cc(Cl)cc1Cl`, the outcome in [1] and in [2] was inactive.
For `Cc1cccc(C)c1NC(=O)CN1CCCC1=O`, the result in experiment [1] and in experiment [2] was inactive.
Consider `CC(C)=CC1C(C(=O)OCc2cccc(Oc3ccccc3)c2)C1(C)C` (stereo not drawn), for which the result in [1] and in [2] was inactive.
In the case of `CCCCOC(=O)COC(=O)c1ccccc1C(=O)OCCCC`, the outcome in [1], in experiment [2], in experiment [4], in experiment [5], in experiment [6] and in [7] was inactive. The outcome in experiment [8], in [9], in experiment [10] and in experiment [11] was inactive. For the same compound, the AC50 in experiment [3] was 10.5 nM (active).
In the case of `Oc1ccc(Cc2ccc(O)cc2)cc1`, the result in experiment [1], in experiment [2], in experiment [4], in experiment [6], in [7] and in experiment [8] was inactive. The call in experiment [9], in [10] and in experiment [11] was inactive. Besides, the values for the AC50 in [3] and in [5] were 3 nM (active) and 25.3 µM (active), respectively.
For `C1CCC(C2CCCCC2)CC1`, the result in experiment [1] and in experiment [2] was inactive.
With `CCCSP(=S)(OCC)Oc1ccc(Cl)cc1Cl` (stereo not drawn), the result in experiment [1] and in [2] was inactive.
Regarding `CCOP(=S)(OCC)O/N=C(\C#N)c1ccccc1`, the result in experiment [1] and in [2] was inactive.
In the case of `CC1(C)[C@H](C(=O)O[C@H](C#N)c2cccc(Oc3ccccc3)c2)[C@@H]1/C=C(\Cl)C(F)(F)F`, the result in [1], in experiment [2], in experiment [3], in experiment [7] and in [14] was inactive. Moreover, the AC50 in [4] is 761 nM (active); in [5] it was 0.679 µM (active); in experiment [6], 1.29 µM (active); in [8], 553 nM (active); in experiment [9] it was 818 nM (active); in experiment [10], 23.7 µM (active). The AC50 in experiment [11] is 450 nM (active); in [12], 22.7 µM (active); in experiment [13], 12.9 µM (active); in experiment [15], 12.9 µM (active).
As to `Nc1ccc(N)cc1`, the result in experiment [1] and in [2] was inactive.
`CCOC(=O)CCN(SN(C)C(=O)Oc1cccc2c1OC(C)(C)C2)C(C)C`: the outcome in experiment [1] and in experiment [2] was inactive.
As for `C[C@H]1C(=O)O[C@@H]2CCN3CC=C(COC(=O)[C@](C)(O)[C@]1(C)O)[C@H]23`, the outcome in [1] and in [2] was inactive.
As for `O=C(Cc1ccccc1)OCCc1ccccc1`, the result in [1], in [2], in experiment [3], in [4], in [5] and in [6] was inactive. In addition, the compound was classed as inactive in experiment [7], in experiment [8], in experiment [9], in experiment [10] and in experiment [11].
As for `CCOP(=S)(OCC)OP(=S)(OCC)OCC`, the result in [1] and in experiment [2] was inactive.
For `CCOC(=O)c1ccccc1S(=O)(=O)NC(=O)Nc1nc(Cl)cc(OC)n1`, the outcome in experiment [1] and in experiment [2] was inactive.
On to `CC(C)O.CC(C)O.OCCN(CCO)CCO.OCCN(CCO)CCO.[Ti]`, for which the result in experiment [1], in experiment [16] and in experiment [17] was inactive.
